Measurements as given in PubChem BioAssay (NCATS).
Records with an inconclusive call do not appear. The source made the active and inactive calls. Calls come from the whole dose curve; as a rule, active = well fitted curve in the direction sought with a large enough effect; inconclusive = small, poorly fitted or top-dose-only effect, or another doubt; inactive = no such curve, though single readings can be large; an effect the other way counts as inactive or inconclusive.

Experiments:
[1] = test system: Zika virus NS2B-NS3 protease; test: Primary screen GU AMC qHTS for Zika virus inhibitors (AID 1347154); note: nearly all actives have a fitted effect of over 70% in size
Outline: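 Unlinked Zika NS2B hydrophilic domain–NS3 protease complex at 25 nM in 10 mM Tris-HCl pH 8.0, 0.01% Tween 20, with an AMC peptide substrate. Fluorescence change (340/450 nm) over 15 min at room temperature, normalized to controls, fitted to 4-parameter Hill.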

[2] = test system: Zika virus NS2B-NS3 protease (unlinked complex); test: Primary screen GU Rhodamine qHTS for Zika virus inhibitors: Unlinked NS2B-NS3 protease assay (AID 1347159); note: nearly all actives have a fitted effect of over 60% in size
Outline: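 Percent inhibition came from the 15-min rise in Rhodamine110 fluorescence (1.5 microM substrate, ~15% conversion), normalized to no-inhibitor and no-enzyme wells and Hill-fitted. Unlinked protease, 25 nM, pH 8.0 Tris buffer; compounds up to 114 microM, 15-min preincubation.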

[3] = test system: Zika virus NS2B-NS3 protease (linked construct); test: Primary screen NINDS Rhodamine qHTS for Zika virus inhibitors (AID 1347160); conditions: outcome: dose series up to 57.1 µM unless noted; note: nearly all actives have a fitted effect of over 55% in size
Outline: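 Rhodamine110-peptide cleavage (1.5 µM substrate) by 25 nM linked NS2B-NS3 enzyme at pH 8.0 (Tris, Tween 20), after 15 min RT preincubation with compounds; 15-min fluorescence change normalized to controls and Hill-fitted.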

[4] = qHTS to identify inhibitors of the type 1 interferon - major histocompatibility complex class I in skeletal muscle: primary screen against the NCATS Pharmaceutical Collection (AID 1347407);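 note: luminescence of HiBiT knocked into endogenous HLA-B as interferon-induced MHC class I level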
Outline: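 Luminescence from HiBiT-tagged endogenous HLA-B*08:01 served as the read-out of IFN-beta-induced MHC class I in CRISPR-engineered C25cl48 myoblasts. Cells received 4 ng/ml IFN-beta plus compound (high final 46 uM, […]) for 24 h.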

[5] = qHTS to identify inhibitors of the type 1 interferon - major histocompatibility complex class I in skeletal muscle: primary screen against the NCATS Mechanism Interrogation Plate v5.0 (MIPE) Libary (AID 1347411); note: nearly all actives have a fitted effect of over 65% in size
Outline: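 HLA-B HiBit myoblasts, dexamethasone-free medium + 4 ng/ml IFN-b, 24 h compound, 11-pt 1:3 from 46 uM final. Readout: Nano-Glo HiBiT lytic luminescence after 10 min lysis, RT.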

[6] = target: Protein phosphatase 1D (Homo sapiens) (UniProt O15297); test: Rhodamine-PBP qHTS Assay for Modulators of WT P53-Induced Phosphatase 1 (WIP1) (AID 1347425)
Protein phosphatase 1D (Homo sapiens), sequence (O15297 whole entry, looked up): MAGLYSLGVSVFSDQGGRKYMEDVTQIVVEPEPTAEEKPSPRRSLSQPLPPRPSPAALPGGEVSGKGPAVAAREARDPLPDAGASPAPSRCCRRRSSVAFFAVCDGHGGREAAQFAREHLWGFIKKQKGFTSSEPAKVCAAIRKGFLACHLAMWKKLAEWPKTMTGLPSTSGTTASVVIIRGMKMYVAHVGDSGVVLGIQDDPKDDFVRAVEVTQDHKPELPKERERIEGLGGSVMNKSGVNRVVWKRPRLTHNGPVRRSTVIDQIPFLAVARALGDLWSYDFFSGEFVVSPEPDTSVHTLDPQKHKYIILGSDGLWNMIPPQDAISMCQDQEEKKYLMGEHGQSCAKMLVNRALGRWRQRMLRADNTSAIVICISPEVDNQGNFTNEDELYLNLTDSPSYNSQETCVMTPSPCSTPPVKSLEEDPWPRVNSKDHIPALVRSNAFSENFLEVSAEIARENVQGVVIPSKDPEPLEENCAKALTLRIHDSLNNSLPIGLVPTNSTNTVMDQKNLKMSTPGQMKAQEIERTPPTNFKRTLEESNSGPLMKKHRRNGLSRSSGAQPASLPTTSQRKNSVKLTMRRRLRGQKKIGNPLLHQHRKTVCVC
Outline: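 The read-out is the change in Rhodamine-PBP fluorescence (f1 - f0, ex 525/em 598 nm) as Pi is released, read each minute for 11 min. Final reaction: 5 nM WIP1, 10 uM phosphopeptide VEPPL-pS-QETFS, 10 uM Rh-PBP, 50 mM Tris-HCl pH 7.5, 30 mM MgCl2. Compound was preincubated with enzyme for 1 hour at room temperature.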

[7] = Primary qHTS for inhibitors of La Crosse Virus (LACV) - induced cell death in SH-SY5Y cells (AID 1508616);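 note: top concentration of the series differs between compounds; higher means more rescue of cells from virus-induced death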
Outline: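 Cytopathicity rescue screen: compounds pinned onto SH-SY5Y cells, which are then infected with LACV (MOI 0.01) and held 6 days at 37C. Percent activity is scaled between infected DMSO control and uninfected DMSO control.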

[8] = target: Protein phosphatase 1D (Homo sapiens) (UniProt O15297); test: RapidFire Mass Spectrometry qHTS Assay for Modulators of WT P53-Induced Phosphatase 1 (WIP1) (AID 1347424); note: series mostly up to about 63 µM
Outline: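 RapidFire MS readout of dephosphorylated VEPPL-S-QETFS product, with 1 uM isotope-labelled peptide standard. Reaction: 10 nM WIP1, 2 uM phosphopeptide substrate, 5 min, room temperature, after 1 h compound preincubation; stopped with 0.5% formic acid.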

Measured: Potency

CC[C@H](C)C(=O)O[C@H]1C[C@@H](C)C=C2C=C[C@H](C)[C@H](CC[C@@H]3C[C@@H](O)CC(=O)O3)[C@H]21
inactive: [1] | [2] | [3] inactive [at 33.1 µM] | [4] | [5] | [6] | [7]

COCCCOc1cc(C[C@@H](C[C@H](N)[C@@H](O)C[C@H](C(=O)NCC(C)(C)C(N)=O)C(C)C)C(C)C)ccc1OC
inactive: [1] | [4] | [5] | [6] | [7]

COc1ccc(C(=O)CC(=O)c2ccc(C(C)(C)C)cc2)cc1
inactive: [1] | [4] | [5] | [8] | [6] | [7]

NS(=O)(=O)c1cc2c(cc1Cl)NC(C(Cl)Cl)NS2(=O)=O (centres undefined)
inactive: [1] | [4] | [5] | [8] | [6] | [7]

CNNCc1ccc(C(=O)NC(C)C)cc1
inactive: [1] | [4] | [5] | [8] | [6] | [7]

COc1ccc2cc3[n+](cc2c1OC)CCc1cc2c(cc1-3)OCO2
inactive: [1] | [4] | [8] | [6]

CCc1cc(C(N)=S)ccn1
inactive: [1] | [4] | [8] | [6]

O=C(O)c1cc(=O)[nH]c(=O)[nH]1
inactive: [1] | [4] | [5] | [8] | [6] | [7]

CCC(C)(C)c1ccc(CC(C)CN2C[C@@H](C)O[C@@H](C)C2)cc1 (some centres undefined)
inactive: [1] | [4] | [5] | [8] | [6] | [7]

O=C(O)CSCC(=O)NC1CCSC1=O (centres undefined)
inactive: [1] | [4] | [5] | [8] | [6] | [7]

O=c1cc(O)c(Cl)c[nH]1
inactive: [1] | [4] | [8] | [6]

COc1cccc(N(C)C(=S)Oc2ccc3c(c2)CCCC3)n1
inactive: [1] | [4] | [8] | [6]

NNC(=O)c1ccncc1
inactive: [1] | [4] | [5] | [8] | [6]

CC(C)(C)C(=O)OCOP(=O)(COCCn1cnc2c(N)ncnc21)OCOC(=O)C(C)(C)C
inactive: [1] | [4] | [8] | [6]

CCCN[C@H]1CCc2nc(N)sc2C1
inactive: [1] | [4] | [5] | [8] | [6] | [7]
